# Source: PubChem BioAssay (NCATS)
# Inconclusive results are not listed. A number with no mark means an inactive call. Activity calls are given as the source filed them. The call rests on the fitted dose curve; in most records, active means well fitted inhibition curve with a large enough effect; inconclusive means small, poorly fitted or top-dose-only effect; inactive means no such curve, though single readings can be large or run the other way.
# Test: qHTS for Inhibitors of the Aldehyde Dehydrogenase Family (ALDH1A2, ALDH1A3, ALDH2, ALDH3A1) (AID 2061307); further: nearly all actives have a fitted effect of over 50% in size; on Potency: test system not described further here
# Conditions: ALDH inhibition qHTS; series mostly up to 50.3 µM; activity change, negative = inhibition: at the top concentration
# On the % scale 0 is the no-effect control and ±100 the full control effect; potency means the concentration at half of the fitted maximal effect.
Structure (SMILES),"activity change, negative = inhibition",Potency
O=C(c1ccco1)N1CCN(Cc2nc3ccccc3c(=O)n2-c2ccccc2[N+](=O)[O-])CC1,-18%,
Cc1cccc(NC(=O)c2nc(C)n(-c3ccc(F)cc3)n2)n1,0% [at 34.4 µM],
O=C(Nc1nnc(Cc2ccccc2)s1)c1ccc(F)c(F)c1,-13.5% [at 34.4 µM],
COC(=O)CNCc1c(O)ccc2ccccc12,,6.34 µM (active)
N#Cc1ccc(CN2CCC(N(CCc3ccccc3)Cc3ccccc3)CC2)cc1,-18.5%,
CCOC(=O)OC(C)OC(=O)c1csc(-n2[nH]c(-c3ccc(F)c(F)c3)cc2=O)n1 (stereo not given),-28.1%,
COc1ccc(C2Nc3c(OC)ccc(OC)c3C(=O)N2Cc2ccccc2)cc1COc1ccc(NC(C)=O)cc1 (stereo not given),,2.83 µM (active)
Oc1[nH]c2ccccc2c1N=NC(=S)Nc1ccc2c(c1)CCC2,-18.5%,
Cc1cc(Br)c2c(c1)/C(=C\C(=O)c1cccs1)C(=O)N2,,2.52 µM (active)
c1ccc(Nc2cc(-c3ccoc3)ncn2)cc1,-13%,
N#Cc1cccc(NC(=O)N2C[C@@H]3C[C@H](C2)c2ccc(-c4ccc(OC(F)(F)F)cc4)c(=O)n2C3)c1,-16.3% [at 34.4 µM],
COc1ccc(-c2cc(C(=O)Nc3ccc(C(N)=O)cc3F)sc2C)cc1,0% [at 34.4 µM],
O=C(c1ccco1)N1CCN(Cc2nc3ccccc3c(=O)n2-c2ccccc2Oc2ccccc2)CC1,-23.3%,
COc1ccc(N2CCN(C(=O)c3cnc(N4CCCCC4)c4ccccc34)CC2)cc1,-30%,
O=C(Nc1ccc(C(=O)N2CCCC2)cc1)c1cccc(Cl)c1,-64.8% [at 34.4 µM],
N#Cc1cccc(NC(=O)c2cc3c(s2)-c2ccc(Cl)cc2SC3)c1,-43.4% [at 34.4 µM],
COc1ccc(Nc2nc(N3CCCC3)nc(N3CCOCC3)n2)cc1,10.8%,
N#Cc1ccc(C(=O)Nc2nnc(C3=COCCO3)o2)cc1,-19.6%,
COc1ccc(-c2cc(C(=O)Nc3sc4c(c3C(N)=O)CCCC4)no2)cc1,0% [at 34.4 µM],
O=C(N/N=C/c1ccco1)c1cccc(F)c1,-24.2%,

Structure (SMILES),"activity change, negative = inhibition",Potency
O=C(Cn1nc2c(cc1=O)CCCC2)Nc1nc(-c2ccc3c(c2)OCO3)cs1,-25% [at 34.4 µM],
O=C(N/N=C/c1ccc(Sc2cccc3cccnc23)o1)c1cccc(F)c1,,7.12 µM (active)
COc1cc2nc(N3CCN(C)CC3)nc(N)c2cc1OC,0.956%,
Cc1ccc(CNc2ncnc3c2oc2ccccc23)cc1,-1.39%,
O=C(NCc1ccccc1Cl)c1ccc(-c2nn[nH]n2)cc1,-27.2% [at 34.4 µM],
COc1cc(O)c(C(CC(=O)N2CC(C)CC(C)C2)c2ccccc2Cl)c(OC)c1 (stereo not given),,1 µM (active)
CC(=O)c1cccc(NC(=O)c2noc3c2CSc2ccccc2-3)c1,-16% [at 34.4 µM],
O=C(O)c1csc(-n2nc(-c3ccc(F)c(F)c3)cc2Cc2nn[nH]n2)n1,2.88%,
Cc1c2c(=O)n(-c3ccccc3)[nH]c2cc(=O)n1Cc1ccccn1,-29%,
O=C(Nc1cccc(S(=O)(=O)N2CCOCC2)c1)c1cc(-c2cccnc2)nc2ccccc12,-53.6%,
CS(=O)(=O)c1cccc(-c2csc3ncnc(NCc4ccccn4)c23)c1,,14.1 µM (active)
O=C(Nc1nnc(-c2ccccn2)o1)c1ccc(Cl)cc1Cl,,12.7 µM (active)
O=Cc1ccc(Sc2ccccn2)o1,3.67%,
CCN(CC)S(=O)(=O)c1ccc(NC(=O)c2ccc(CN3CCc4ccccc4C3)cc2)cc1,36.6%,
CC(=O)c1c(C)[nH]c2ccc(O)cc12,4.59% [at 34.4 µM],
Nc1nc(NCc2ccccc2)c2ccccc2n1,,10 µM (active)
CCS(=O)(=O)c1nc(-c2ccc(Cl)cc2)cc(C(F)(F)F)n1,,4.47 µM (active)
O=C1C=CC(=O)N1c1cccc(Br)c1,,0.0896 µM (active)
FC(F)(F)c1ccc(CNc2nc(-c3ccncc3)nc3ccccc23)cc1,,4.47 µM (active)
COc1ccccc1CNC(=O)c1ccccc1N,-12.6%,
